Our source for the relative cell viability values is the supplement of paper PMC7184167.

Structures are written as SMILES. Where a name gives a salt, the structure may show the parent alone.

For the experiment, the system named is replication-induced senescent mouse newborn dermal fibroblasts (NBF). Kind of experiment: relative cell viability of senescent cells (fraction); higher = less killing of senescent cells. The note with it: 1 µM; 3 days. On the procedure:
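Replication-induced senescent newborn mouse skin fibroblasts (NBFs) in 24-well plates were treated with a Selleck FDA-approved drug library at 1 µM for 3 days.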
Consider `CCC1(c2ccc(N)cc2)CCC(=O)NC1=O` (stereo not drawn) [Aminoglutethimide], for which the relative cell viability turned out to be 0.889.

`COc1cc2c(cc1OC)C1CC(=O)C(CC(C)C)CN1CC2` (stereo not drawn) [Tetrabenazine (Xenazine)] came in with a relative cell viability of 1.04.

`C=C1C[C@@H]2[C@H](CC[C@]3(C)C(=O)CC[C@@H]23)[C@@]2(C)C=CC(=O)C=C12` [Exemestane]: the relative cell viability amounted to 1.08.

`CC(O)(CS(=O)(=O)c1ccc(F)cc1)C(=O)Nc1ccc(C#N)c(C(F)(F)F)c1` (stereo not drawn) [Bicalutamide] gave a relative cell viability of 0.913.

Compound `C[C@]12CC[C@H]3[C@@H](CC[C@@]45O[C@@H]4C(O)=C(C#N)C[C@]35C)[C@@H]1CC[C@@H]2O` [Trilostane] displayed a relative cell viability of 0.778.

Consider `C[C@]12Cc3c[nH]nc3C[C@@H]1CC[C@@H]1[C@@H]2CC[C@@]2(C)[C@H]1CC[C@]2(C)O` [Stanozolol], for which the relative cell viability is 0.136.

In turn, `CN1[C@@H]2C[C@@H](OC(=O)[C@H](CO)c3ccccc3)C[C@H]1[C@@H]1O[C@@H]12` [Scopolamine HBr] showed a relative cell viability of 1.03.

For the compound `Cn1c(CCCC(=O)O)nc2cc(N(CCCl)CCCl)ccc21` [Bendamustine HCl], the relative cell viability came out at 0.999.

Compound `CN(C)[C@@H]1C(=O)C(C(N)=O)=C(O)[C@@]2(O)C(=O)C3=C(O)c4c(O)cccc4[C@@](C)(O)[C@H]3[C@H](O)[C@@H]12` [Oxytetracycline (Terramycin)] registered a relative cell viability of 1.01.

Turning to `CN(C)C(=O)Oc1ccc[n+](C)c1` [Pyridostigmine Bromide], the relative cell viability was found to be 1.19.

Compound `CN1c2ccccc2C(NCCCCCCC(=O)O)c2ccc(Cl)cc2S1(=O)=O` (stereo not drawn) [Tianeptine sodium] registered a relative cell viability of 0.946.

Take `Cn1cc(C2=C(c3cn(C4CCN(Cc5ccccn5)CC4)c4ccccc34)C(=O)NC2=O)c2ccccc21`: the relative cell viability was 0.523.

The compound `COc1ccc(C(CN(C)C)C2(O)CCCCC2)cc1` (stereo not drawn) [Venlafaxine HCl] showed a relative cell viability of 1.03.
